Hits are enriched below; roughly 13% of the tested compounds scored in any of these assays.
OTUD3 block: inhibitors of human OTUD3 deubiquitinase | purified OTUD3, Ub-rhodamine fluorescence, 2 h | inhibition, % at 25 µM | 47,000 compounds, 0.7% hits | Q5T2D3 | AID 1645858
USP30 inh: human USP30 deubiquitinase inhibition. Q70CQ3. purified USP30, Ub-rhodamine cleavage fluorescence. inhibition, % at 25 µM. 47,000 compounds, 5.3% hits. AID 1645860
USP10 block: inhibitors of human USP10 deubiquitinase | purified USP10, Ub-rhodamine fluorescence, 60 min | inhibition, % at 20 µM | 47,000 compounds, 1.1% hits
USP28 inh: blocks human USP28 ubiquitin-rhodamine cleavage. Q96RU2. purified USP28, Ub-rhodamine cleavage fluorescence, 30 min. inhibition, % at 25 µM. 47,000 compounds, 3% hits
USP17 inh: blocks human USP17 ubiquitin-rhodamine cleavage; A8MUK1; purified USP17, Ub-rhodamine cleavage fluorescence, 3 h; inhibition, % at 50 µM; 47,000 compounds, 6.5% hits; AID 1645855
USP8 inh: inhibitors of human USP8 deubiquitinase. P40818. purified USP8, Ub-rhodamine cleavage fluorescence, 30 min. inhibition, % at 20 µM. 47,000 compounds, 4.2% hits. AID 1645853
Active calls of the source: *; i = inactive; nt = no result shown. Rule as the data show it: active = inhibition above about 30%; inactive = the rest.

SMILES	OTUD3 block	USP30 inh	USP10 block	USP28 inh	USP17 inh	USP8 inh
Cc1nc(-c2ccccc2)nc2c1CC(=O)N2Cc1cccnc1	-72	-301	-5	-74	-11	52*
O=C(COC(=O)C(Cc1c[nH]c2ccccc12)NC(=O)c1ccc(F)cc1)NCc1ccc(F)cc1 (centres undefined)	-9	-3	9	-4	9	-6
COc1ccc(NC(=O)Cn2c(=O)n(CCC(=O)N3CCc4ccccc4C3)c(=O)c3ccccc32)cc1Cl	23	19	17	10	nt	55*
COc1ccc(-c2cc(C(C)=O)c(C)n2CCC(=O)Nc2ccc(C)cn2)cc1	-38	-132	-3	-43	-44	-19
CC(Nc1ccc(Oc2ccccc2)cc1)C(=O)Nc1ccc2c(c1)OCO2 (centres undefined)	9	30*	9	10	22	27
O=C1CC(C(=O)Nc2cccc(F)c2)n2nc(SCc3ccccc3)nc2N1 (centres undefined)	-4	43*	9	16	1	-1
CC1Oc2ccc(NC(=O)c3cccc(NC(=O)c4cccs4)c3)cc2NC1=O (centres undefined)	-15	-4	2	1	38*	-16
CCc1cc(C(=O)c2ccc(OC)cc2)c(NC(=O)CSc2nnc(-c3cccs3)n2C)s1	1	nt	21	nt	61*	-18
Cc1cccc2sc(NC(=O)Cc3c[nH]c4ccccc34)nc12	1	-22	-5	19	-6	-3
COc1ccc(C)cc1NC(=O)Cn1c(C)cc(C)c1-c1nc(C(C)C)no1	12	31*	1	7	24	14
O=C(Cc1cccc(C(F)(F)F)c1)NC12CC3CC(CC(C3)C1)C2	2	3	4	-3	12	-11
O=C(Nc1ccccc1)C1CCCN(C(=O)c2cc3ccccc3[nH]2)C1 (centres undefined)	13	33*	4	9	60*	23
Cc1ccccc1C(=O)N1CCc2cc(-c3nc(NC(=O)C4(c5ccc(Cl)cc5)CCC4)sc3C)ccc21	-1	nt	2	nt	-9	3
CC1CCc2cc(F)ccc2N1S(=O)(=O)c1cc(Br)cnc1N (centres undefined)	11	18	10	34*	17	10
CCN(CCCNC(=O)c1ccc2c(c1)NC(=O)CN2)c1cccc(C)c1	-24	-104	-6	-39	-43	-40
CC1(C)C=C(CC(=O)N2CCOC(c3cccc(-c4cnc(N)nc4)n3)C2)CC(C)(C)N1 (centres undefined)	8	-6	-3	0	-8	-14
Cc1[nH]ncc1C(=O)N1CCCC(c2cccc(-n3ccnc3C)n2)C1 (centres undefined)	12	9	1	4	40*	8
Cc1ccc(CNc2nc(-c3cccnc3)nn2S(C)(=O)=O)cc1	4	15	1	1	8	3
Cc1[nH]n2c(=O)c(Cl)c(-c3ccccc3)nc2c1-c1ccccc1	22	11	33*	14	5	-219
O=C(CSc1nc2ccccc2n1S(=O)(=O)c1ccc(Br)cc1)NCCc1ccccc1	4	-96	5	16	-30	1
Cc1c(S(=O)(=O)N2CCCCC2)cc(C(=O)N2CCN(c3ccccc3F)CC2)n1C	-2	-6	0	-8	-6	-3
COc1ccc(CC(=O)N2CCC(c3nc(C)ncc3-c3cc(C)no3)CC2)cc1	-1	0	0	-9	-7	-12
Cc1c(-c2nc3cnccn3c2NC(C)(C)C)cnn1C	-192	i	0	-223	-186	-2
O=C(CCc1ccc(S(=O)(=O)N2CCOCC2)cc1)Nc1ccc2c(c1)OCCO2	-8	4	6	61*	-7	-6
CC(NC(=O)c1ccccc1)c1nc(-c2ccc(S(=O)(=O)N3CCCCC3)cc2)no1 (centres undefined)	0	0	0	4	21	5
SMILES	OTUD3 block	USP30 inh	USP10 block	USP28 inh	USP17 inh	USP8 inh
CCCCC/C=C/C(O)C(O)/C=C/c1ccc(Cl)c(O)c1CO (centres undefined)	-13	-64	-8	6	31*	-78
CCSc1ccc(CC(=O)Nc2sccc2C(N)=O)cc1	-15	-35	-1	-7	-14	-12
COc1ccc(CN2CCCC(c3nn(C)c4nccnc34)C2)cc1 (centres undefined)	4	4	0	0	-1	-2
Cc1c(C)n2c(SCC(=O)Nc3cccc(Cl)c3)nnc2[nH]c1=O	9	18	2	3	11	17
CCOc1ccc(-n2ccnc(NCc3ccc(OC)cc3)c2=O)cc1	7	20	4	12	4	-6
CCc1ccc(NC(=O)Cn2c(=O)n(-c3ccc(CC(=O)NCc4ccco4)cc3)c(=O)c3ccccc32)cc1	0	-22	21	0	47*	29
Cc1ccc(NC(=O)CCc2ccc(S(=O)(=O)N3CCOCC3)cc2)c(O)c1	-11	-24	-2	-5	-1	47*
Cc1ccc(C2c3c(C)nn(-c4ccccc4)c3Oc3ncn4nc(-c5ccccc5O)nc4c32)cc1 (centres undefined)	7	34*	-1	2	16	41*
Cc1ccc(-c2c(C(=O)Nc3ccc(S(N)(=O)=O)cc3)oc(=O)c3ccccc23)cc1	-9	23	6	-5	57*	24
Cc1ccc(NC2=NC(C(=O)Nc3ccccc3Cl)CC(=O)N2)cc1 (centres undefined)	-7	-1	3	-4	-18	5
O=C(Nc1cccc(C(F)(F)F)c1)N1CCC2(CC1)Nc1ccccc1-n1cccc12	11	43*	10	7	21	3
Cc1ccc(-c2nc(NC(=O)Nc3ccc(Cl)cc3)sc2C)cc1	0	15	15	0	60*	10
Cc1cc(OCCOCCN2CCN(C)CC2)cc(C)c1Cl	0	5	0	33*	0	-7
Cc1nn(-c2ccccc2)c2[nH]c(=O)c(CNC3CCCCC3)cc12	0	0	1	-6	0	1
COc1ccc([C@H]2C[C@@H](NC(C)=O)[C@@H]3CCCC[C@H]3O2)cc1O	0	-1	-1	-4	-1	8
CN(c1ccc(OCc2ccc(C#N)cc2)cc1)S(=O)(=O)c1ccccc1	5	23	5	12	3	10
Cc1cc2c3c([nH]c2cc1S(=O)(=O)N(C)C1CCCCC1)CCCC3=O	-1	-23	2	1	49*	-3
COc1ccc(S(=O)(=O)N2CCCCCC2)cc1C(=O)Nc1ccc2[nH]c(=O)[nH]c2c1	25	50*	7	47*	30*	11
CC(=O)c1ccc(NC(=O)C2CCN(S(=O)(=O)c3cccnc3)CC2)cc1	12	35*	0	13	14	14
CCc1cccc(NC(=O)Cn2c(=O)nc(N3CCCCC3)c3ccccc32)c1	5	9	4	8	43*	25
O=C(NCCn1ccc2ccccc21)c1cc2ccccc2oc1=O	-4	14	4	-7	68*	3
Cc1cc(Cl)ccc1OCC(=O)Nc1ccccc1	-3	-3	2	-6	14	0

Source: PubChem (Buhrlage Lab, Dana-Farber Cancer Institute and Novartis Institutes for BioMedical Research (Cambridge, Mass))
